# Screens: PubChem, Buhrlage Lab, Dana-Farber Cancer Institute and Novartis Institutes for BioMedical Research (Cambridge, Mass)
# USP28 inh: blocks human USP28 ubiquitin-rhodamine cleavage | Q96RU2 | inhibition, % at 25 µM | purified USP28, Ub-rhodamine cleavage fluorescence, 30 min | AID 1645857 | 47,000 compounds, 3% hits
# Target sequence (Q96RU2 whole entry, looked up): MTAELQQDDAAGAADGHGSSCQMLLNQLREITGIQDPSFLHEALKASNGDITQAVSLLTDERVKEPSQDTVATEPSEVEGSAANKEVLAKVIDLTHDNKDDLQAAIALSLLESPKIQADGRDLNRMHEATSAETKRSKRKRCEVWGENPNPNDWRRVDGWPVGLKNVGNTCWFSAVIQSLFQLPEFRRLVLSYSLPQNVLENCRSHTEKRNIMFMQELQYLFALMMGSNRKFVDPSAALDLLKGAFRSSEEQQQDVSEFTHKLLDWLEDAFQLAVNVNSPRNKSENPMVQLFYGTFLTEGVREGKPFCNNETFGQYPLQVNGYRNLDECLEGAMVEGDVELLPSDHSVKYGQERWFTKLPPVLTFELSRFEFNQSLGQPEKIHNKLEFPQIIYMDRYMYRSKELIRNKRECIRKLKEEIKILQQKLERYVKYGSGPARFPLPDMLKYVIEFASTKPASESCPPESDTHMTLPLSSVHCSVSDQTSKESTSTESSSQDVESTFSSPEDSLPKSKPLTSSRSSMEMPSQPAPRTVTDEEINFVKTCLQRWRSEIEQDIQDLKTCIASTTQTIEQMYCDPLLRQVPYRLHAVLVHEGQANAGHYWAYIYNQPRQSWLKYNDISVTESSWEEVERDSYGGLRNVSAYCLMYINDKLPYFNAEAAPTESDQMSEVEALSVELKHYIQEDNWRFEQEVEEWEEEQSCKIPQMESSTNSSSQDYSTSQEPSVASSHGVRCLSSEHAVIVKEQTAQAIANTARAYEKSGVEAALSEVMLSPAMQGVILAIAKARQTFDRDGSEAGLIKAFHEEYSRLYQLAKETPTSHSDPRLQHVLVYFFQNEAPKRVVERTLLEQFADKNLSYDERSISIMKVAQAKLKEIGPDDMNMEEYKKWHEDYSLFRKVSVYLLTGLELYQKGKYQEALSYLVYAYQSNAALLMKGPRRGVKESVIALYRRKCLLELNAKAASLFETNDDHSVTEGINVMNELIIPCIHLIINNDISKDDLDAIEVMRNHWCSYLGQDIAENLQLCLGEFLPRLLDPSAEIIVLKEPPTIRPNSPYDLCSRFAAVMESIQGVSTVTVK
# OTUD3 inh: human OTUD3 deubiquitinase inhibition; Q5T2D3; inhibition, % at 25 µM; purified OTUD3, Ub-rhodamine fluorescence, 2 h; 47,000 compounds, 0.7% hits
# USP30 block: human USP30 deubiquitinase inhibition. Q70CQ3. purified USP30, Ub-rhodamine cleavage fluorescence. inhibition, % at 25 µM. 47,000 compounds, 5.3% hits
# USP17 inh: inhibitors of human USP17 deubiquitinase; A8MUK1; purified USP17, Ub-rhodamine cleavage fluorescence, 3 h; inhibition, % at 50 µM; 47,000 compounds, 6.5% hits; AID 1645855
# Numbers stand for hits; n = inactive; x = no result given. Compounds with a hit are over-represented: about 11% of the library has one in this group of screens. Cut-off read from the data, not from the text of the source: active = inhibition above about 30%; inactive = the rest.
SMILES,USP28 inh,OTUD3 inh,USP30 block,USP17 inh
COc1ccc(CC(=O)N2CCN(c3ccc(Nc4ccccn4)nn3)CC2)cc1,37,n,n,x
COc1ccccc1-c1nc2c3c(ncn2n1)Oc1c(c(C)nn1-c1ccccc1)C3c1cccnc1 (centres undefined),n,n,n,54
O=C1Nc2ccccc2C(=O)C1C(c1ccc(Cl)cc1)C1C(=O)Nc2ccccc2C1=O (centres undefined),39.9,n,41.1,88.2
O=C1N(Cc2ccc(F)cc2)CCN1c1ccc2c(c1)CCC2,52,n,31,n
CCn1c(Cn2cccn2)nc2cc(NC(=O)c3ccc(F)cc3)ccc21,53,n,n,n
O=C(NCc1cccnc1)c1cccc(-c2ccc(N3CCCC3)nc2)c1,x,n,x,n
O=C(C1CCN(S(=O)(=O)c2ccc(Cl)cc2)CC1)N1CCOCC1,n,n,n,n
Cc1cc(-c2cnc(NCc3ccc(F)cc3)nc2-c2ccco2)on1,n,n,n,32.7
CSc1ccc(CCNC(=O)CCc2nc3cccnc3n2Cc2ccccc2)cc1,n,n,n,n
COc1ccc(/C(C#N)=C\c2ccc3c(c2)OCO3)cc1,33.4,n,34.6,n
O=C(NCc1ccccc1Cl)C1CCN(c2ccc(-c3ccccc3)nn2)CC1,n,n,41.1,n
CC(CCc1ccccc1)NC(=O)CSc1ncnc2nc[nH]c12 (centres undefined),x,n,x,n
C[C@H]1C(=O)N(C)[C@@H]2CCN(C(=O)C3CCCCC3)[C@@H]2C(=O)N1C,n,n,33,n
CC1CCCCC1NCC(=O)NC(c1ccccc1)c1ccccc1 (centres undefined),n,n,32.1,n
COc1ccc(-n2ccc(=O)c(-c3nc(-c4ccccc4C)no3)n2)cc1,n,n,38,n
COc1ccccc1NC(=O)C1CN(c2nc3ccccc3s2)C1,x,n,x,38
NC(=O)COC(=O)c1cccnc1Nc1cccc(C(F)(F)F)c1,n,n,n,n
O=C1CC(c2ccccc2)CC2=C1C(c1c[nH]c3ccccc13)N(C(=O)C1CC1)c1ccccc1N2 (centres undefined),n,n,n,n
CC(C)N1CCc2c(sc(NC(=O)CSc3ccc(Cl)cc3)c2C(N)=O)C1,n,n,n,50.0
Cc1cc(=O)n(CC(=O)Nc2ccccc2C)c(Nc2ccc(F)cc2)n1,n,n,73,n
O=C1COc2ccc(NC(=O)N3CCN(C(c4ccccc4)c4ccccc4)CC3)cc2N1,n,n,n,n
COc1cccc(CN2CCN(c3ccc(F)cc3)C2=O)c1,40,n,n,n
CC(=O)N1CCCC(c2nc(C)cc(-c3ccccc3C(=O)O)n2)C1 (centres undefined),n,n,n,n
CN1c2ccc(Cl)cc2-c2nc(SCC(=O)Nc3ccc(F)cc3)ncc2S1(=O)=O,n,n,n,n
CCOc1ccc(S(=O)(=O)n2cc3c(=O)n(C)c(=O)n(C)c3n2)cc1,n,n,n,33
SMILES,USP28 inh,OTUD3 inh,USP30 block,USP17 inh
NC(=O)C1Cc2ccccc2CN1C(=O)c1cn(-c2ccccc2)nc1-c1ccccc1 (centres undefined),n,n,n,n
Cc1cccc(C)c1NC(=O)C1(NC(=O)c2ccc(Br)cc2)CCCCC1,n,n,n,35
CCn1cnc2c(-c3ccccc3)cn(CC(=O)Nc3ccc4c(c3)OCO4)c2c1=O,n,n,n,n
CCCOc1ccc(C(=O)Nc2ccc(S(=O)(=O)Nc3cc(C)nc(C)n3)cc2)cc1,45.4,57.2,n,n
CC(C)n1ncc2[nH]c(-c3ccc(N4CCN(C(=O)N5CCOCC5)CC4)cc3)nc21,n,n,n,n
CCOCC(=O)Nc1nnc(CC(C)c2ccccc2)s1 (centres undefined),n,n,n,n
CSc1nc(C)c2c(n1)N(c1ccc(C(C)C)cc1)CC2,n,n,n,41
COc1ccccc1OCC(=O)Nc1ccc2c(c1)CCC(=O)N2Cc1ccccc1,n,n,54.3,n
CCCN(C)S(=O)(=O)c1cc(-c2nnc(C3CCCC3)o2)co1,n,n,n,n
O=C(CCc1c[nH]c2ccccc12)Nc1ccc(N2CCOCC2)cc1,62,n,33,60
Cc1nn(-c2ccc(Cl)cc2)c2[nH]c(=O)c(CNc3ccccc3)cc12,n,n,n,40
O=C(c1ccccc1)C1CCN(C(=O)c2cccc(C(F)(F)F)c2)CC1,n,n,n,n
COc1cccc(Cc2nc(-c3cn(-c4cccc(F)c4)nn3)no2)c1,31.9,n,35.9,n
COc1ccc(OCC(=O)Nc2onc3c2CCCC3)cc1,n,n,n,n
O=C(CCc1ccc(S(=O)(=O)N2CCOCC2)cc1)NC(c1ccccc1)c1ccccc1,n,n,n,n
O=C(COc1ccccc1)Nc1ccc2c(c1)CN(C(=O)c1ccco1)CC2,n,n,n,n
Cc1nc2ccc(C(=O)Nc3cc(Cl)cc4cccnc34)cc2nc1C,n,n,n,63.5
COc1ccccc1OCC(=O)Nc1cccc2ccc(C)nc12,n,n,34,47
Cc1cccc(NC(=O)Cn2c(N3CCOCC3)nc3cc(C)n(C)c3c2=O)c1,n,n,61,47
N#Cc1c(N)nc2c(c1-c1ccccc1)CCc1ccccc1-2,n,n,n,n
O=C(Nc1ccccc1)Nc1cnc2ccc(C(=O)NCc3ccncc3)cn2c1=O,n,n,n,n
O=C(Cc1cccc2ccccc12)Nc1ccc2c(c1)NC(=O)CO2,50,n,30,n
O=C(NC(Cc1ccccc1)c1nc2ccccc2[nH]1)c1ccc2ccccc2n1 (centres undefined),n,n,n,x
COc1cc(N)c(Cl)cc1C(=O)OCC(=O)Nc1ccc2c(c1)OCCO2,37.0,n,n,n
Cc1noc(C)c1CCn1ccc2ccn(Cc3cccnc3)c2c1=O,n,n,n,n
SMILES,USP28 inh,OTUD3 inh,USP30 block,USP17 inh
Cc1ccc(NC(=O)Cn2c(=O)n(CCC(=O)N3CC=C(c4ccccc4)CC3)c(=O)c3ccccc32)c(Cl)c1,n,n,n,n
O=c1[nH]c(-c2ccncc2)nc2c1CN(Cc1ccc(F)c(F)c1)CC2,n,n,n,n
COc1ccc(C(=O)Nc2ccc3c(c2)CN(C(=O)c2ccco2)CC3)c(OC)c1OC,n,n,n,n
COc1ccc(CC(=O)Nc2cnc3ccc(C(=O)NCc4ccncc4)cn3c2=O)cc1,n,n,n,30
Cc1c(OCc2ccccc2)noc1C1CCN(C(=O)C(C)C)CC1,x,n,x,n
C=C(NC(=O)C(=C)NC(=O)C(=C)NC(=O)C(=C)NC(=O)c1ccc2c(n1)-c1coc(n1)C(=C)NC(=O)C(=C)NC(=O)c1csc(n1)C(C)NC(=O)c1csc(n1)CNC(=O)c1coc(n1)C(CSC)NC(=O)C(C(C)O)NC(=O)c1csc-2n1)C(=O)O (centres undefined),n,n,n,n
Cc1ccc(Cn2c(=O)c3ncccc3n(CC(=O)NCc3ccc(F)cc3)c2=O)cc1,78,45,84,77
COc1cccc(NC(=O)C(C)c2c(C)n[nH]c2C)c1 (centres undefined),n,n,n,n
COc1cccc(-c2ocnc2C(=O)Nc2cc(C)ccc2C)c1,n,n,n,n
Cc1nnc2ccc(-c3noc(-c4ccc5cc[nH]c5c4)n3)cn12,n,n,n,n
